{"source": "PubChem BioAssay AID504832", "about": "(National Center for Advancing Translational Sciences (NCATS), 2011)", "note": "Hit rate of the full screen: of about 310,000 compounds, about 18,000 (5.8%) were called active. A call without a number means that no potency is given here. Inconclusive results (about 22%) are left out. This is one part of a sample in which actives are shown more often than they occur. Calls come from the whole dose curve; as a rule, active = well fitted inhibition curve with a large enough effect; inconclusive = small, poorly fitted or top-dose-only effect, or another doubt; inactive = no such curve, though single readings can be large or run the other way. Potency is the fitted concentration of half-maximal effect.", "data": [{"test": "Primary qHTS for delayed death inhibitors of the malarial parasite plastid, 48 hour incubation", "conditions": "P. falciparum luciferase growth in erythrocytes; series mostly up to 28.7 µM", "outline": "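Growth was read as firefly luciferase luminescence after a 48 h, 37 C, 5% CO2 exposure of compounds to reporter-bearing P. falciparum cultures (0.1% parasitemia, 2% hematocrit final) in Albumax-supplemented RPMI 1640.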", "values": [{"smiles": "CN(CC(=O)NCCN1CCOCC1)S(=O)(=O)c1ccc(F)cc1", "Potency": "inactive"}, {"smiles": "CNC(=O)O/N=C(\\N)Cc1csc2ccc(Cl)cc12", "Potency": "3.7 µM (active)"}, {"smiles": "CS(=O)(=O)Nc1ccccc1N=C(c1ccccc1)c1ccccc1", "Potency": "inactive"}, {"smiles": "O=C(c1ccco1)N1CCN(C(=O)c2cc(-c3ccccc3F)no2)CC1", "Potency": "inactive"}, {"smiles": "CCCCCc1c(C)nc(N2CCN(Cc3ccc4c(c3)OCO4)CC2)[nH]c1=O", "Potency": "inactive"}, {"smiles": "CN(C(=O)CCNC(=O)Cn1ccc2ccccc2c1=O)c1ccc(Br)cc1", "Potency": "inactive"}, {"smiles": "CCN(CC)CCNC(=O)c1ccc(NC(=O)c2cc(-c3ccncc3)nc3ccccc23)cc1", "Potency": "0.828 µM (active)"}, {"smiles": "CCOc1ccc(OCC(=O)OC(C)C(=O)NC2CCCCC2C)cc1", "note": "(configuration not stated)", "Potency": "inactive"}, {"smiles": "COC(=O)C1=CO[C@@H](O[C@@H]2O[C@H](CO)[C@@H](O)[C@H](O)[C@H]2O)C2C1C[C@H](O)[C@@H]2C", "note": "(some centres not stated)", "Potency": "inactive"}, {"smiles": "COc1ccc(C2CC(=O)NC(=O)C2)cc1", "Potency": "inactive"}, {"smiles": "Cc1ccc(-n2c(Cc3cccs3)nnc2SCC(=O)OC(C)C)cc1", "Potency": "11.7 µM (active)"}, {"smiles": "Cc1ccc(C(=O)NCC(=O)NCc2cc(=O)n(C)c(=O)n2C)cc1", "Potency": "inactive"}, {"smiles": "Cc1c(C)n2c(SCC(=O)N3CCCC3)nnc2[nH]c1=O", "Potency": "inactive"}, {"smiles": "CCc1ccc(NC(=O)Cn2ncn3c(cc4ccccc43)c2=O)cc1", "Potency": "inactive"}, {"smiles": "Fc1ccc2[nH]c3c(N4CCSCC4)ncnc3c2c1", "Potency": "4.65 µM (active)"}, {"smiles": "O=C1C(=O)N(CCCO)C(c2ccccc2)/C1=C(\\O)c1ccc(Br)cc1", "note": "(configuration not stated)", "Potency": "inactive"}, {"smiles": "COc1ccc(C(CNC(=O)COc2ccccc2OC)N2CCCCC2)cc1", "note": "(configuration not stated)", "Potency": "inactive"}, {"smiles": "CC1=C(C(=O)OC(C)(C)C)C(c2ccc(Br)cc2)NC(=O)N1CCCC(=O)O", "note": "(configuration not stated)", "Potency": "inactive"}, {"smiles": "CN1C(C(=O)NCC2CC2)CC2Cn3c(nc4ccccc43)C21", "note": "(configuration not stated)", "Potency": "inactive"}, {"smiles": "CN(C(=O)COc1ccccc1)c1nnc(-c2ccncc2)s1", "Potency": "inactive"}, {"smiles": "O=C(NCc1cc(F)cc(C(F)(F)F)c1)C1CCC(=O)N(C2CCCC2)C1", "note": "(configuration not stated)", "Potency": "inactive"}, {"smiles": "Cc1ccc(CNC(=O)CSc2nnc3c(n2)[nH]c2ccc(F)cc23)cc1", "Potency": "inactive"}, {"smiles": "ClC(Cl)(Cl)c1ccccc1", "Potency": "inactive"}, {"smiles": "COc1ccc(C(C)NC(=S)NC2CCCCC2)cc1OC", "note": "(configuration not stated)", "Potency": "2.08 µM (active)"}, {"smiles": "Cc1nnc(SCC(=O)N2CCN(c3ccccc3)CC2)n1-c1ccccc1", "Potency": "inactive"}, {"smiles": "COc1ccccc1NC(=O)CCN1CCN(c2ccc(Cl)cc2)CC1", "Potency": "inactive"}, {"smiles": "CC(C)n1cnc2c(Nc3cccc(Cl)c3)nc(N(CCO)CCCO)nc21", "Potency": "7.38 µM (active)"}, {"smiles": "COc1ccc(C2C(C(C)=O)=C(O)C(=O)N2Cc2cccnc2)cc1", "note": "(configuration not stated)", "Potency": "inactive"}, {"smiles": "CCCS(=O)(=O)N1CCCC(C(=O)N2CCN(c3ccccc3)CC2)C1", "note": "(configuration not stated)", "Potency": "inactive"}, {"smiles": "C=CCN1C(=NC(=O)COc2ccccc2)SC2CS(=O)(=O)CC21", "note": "(configuration not stated)", "Potency": "inactive"}, {"smiles": "CC(C)(C)N(Cc1ccccc1)C(=O)c1ccncc1", "Potency": "inactive"}, {"smiles": "CC(C)Oc1ccc(S(=O)(=O)N2CCOCC2)cc1NC(=O)C1CSC2(C)CCC(=O)N12", "note": "(configuration not stated)", "Potency": "9.28 µM (active)"}, {"smiles": "CCN(CC)CCN(C(=O)c1ccc(S(=O)(=O)N2CCOCC2)cc1)c1nc2cc3c(cc2s1)OCCO3", "Potency": "inactive"}, {"smiles": "COc1ccc(C(=O)OCC(=O)c2ccc(Cl)s2)c(OC)c1OC", "Potency": "inactive"}, {"smiles": "CCN(CC)S(=O)(=O)c1ccc2[nH]cc(C(=O)NCCc3ccccc3)c(=O)c2c1", "Potency": "13.1 µM (active)"}, {"smiles": "Cc1ccc(CCNC(=O)c2ccc3nc4ccccc4c(=O)n3c2)cc1", "Potency": "inactive"}, {"smiles": "COc1ccc(C(=O)CCC(=O)Nc2ccc(Cl)cc2)cc1", "Potency": "inactive"}, {"smiles": "O=C(Cn1ncc(N2CCCC2)c(Br)c1=O)c1ccc(Cl)cc1", "Potency": "inactive"}, {"smiles": "COc1cccc2[nH]c(C(=O)NCCc3ccccc3)cc12", "Potency": "inactive"}, {"smiles": "Cc1ccc(C(=O)OCC(=O)NCc2cc(C)c(O)c(C)c2)cc1S(=O)(=O)N1CCCCC1", "Potency": "8.28 µM (active)"}, {"smiles": "CC(Sc1nncn1C)C(=O)Nc1cc(C(F)(F)F)ccc1N1CCOCC1", "note": "(configuration not stated)", "Potency": "inactive"}, {"smiles": "CC(=O)C1=C(C)NC(C)=C(C(C)=O)C1c1cn(-c2ccccc2)nc1-c1cccs1", "Potency": "14.7 µM (active)"}, {"smiles": "COC(=O)c1cc(NC(=O)c2ccco2)ccc1N1CCOCC1", "Potency": "inactive"}, {"smiles": "COc1cc(C(=S)N2CCOCC2)ccc1O", "Potency": "inactive"}, {"smiles": "O=C(NCc1cccs1)c1ccc(CS(=O)Cc2ccccc2Cl)o1", "note": "(configuration not stated)", "Potency": "inactive"}, {"smiles": "O=C(c1cc(-c2ccc(Cl)cc2)on1)N1CCN(c2ccccc2)CC1", "Potency": "inactive"}, {"smiles": "O=C(NCC1CCCO1)c1ccc2ccccc2n1", "note": "(configuration not stated)", "Potency": "inactive"}, {"smiles": "Cc1ccc(NC(=O)C2CCCN2C(=O)OCc2ccccc2)cc1C", "note": "(configuration not stated)", "Potency": "inactive"}, {"smiles": "COc1ccc(C(=O)OCC(=O)Nc2ccc3[nH]c(=O)[nH]c3c2)c(OC)c1OC", "Potency": "inactive"}, {"smiles": "COc1ccc(NC(=O)C(=O)NCC(c2ccco2)N2CCc3ccccc3C2)cc1", "note": "(configuration not stated)", "Potency": "13.1 µM (active)"}, {"smiles": "O=C(NCC(c1ccco1)N1CCc2ccccc2C1)c1ccccc1Cl", "note": "(configuration not stated)", "Potency": "inactive"}, {"smiles": "CCOC(CNC(=O)C(=O)NCC(c1ccco1)N1CCN(c2ccc(OC)cc2)CC1)OCC", "note": "(configuration not stated)", "Potency": "inactive"}]}]}
